According to the supplement of paper PMC6555819:

What was measured:
Experiment in all cases: PBM binding z-score (relative to random genomic background probes); higher = stronger binding; sequences stand for … in GC…GCGATTGACAGCGTAGAATGAAGG
[1] = test system: FXR:RXRa (NR concentration 270 nM, RXRa partner concentration 90 nM)
Outline: (§1)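 Random background probes are the reference for binding z-scores. These scores derive from regression-normalized fluorescence on custom Agilent 4×180K protein-binding microarrays incubated 1 h with ligand-free nuclear receptor dimers. Binding was detected with antibodies against each partner (one per run).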

[2] = test system: LXRa:RXRa (NR concentration 270 nM, RXRa partner concentration 90 nM)
Outline: as §1

[3] = test system: LXRa homodimer (NR concentration 270 nM)
Outline: as §1

[4] = test system: LXRb:RXRa (NR concentration 270 nM, RXRa partner concentration 90 nM)
Outline: as §1

[5] = test system: LXRb homodimer (NR concentration 270 nM)
Outline: as §1

[6] = test system: PPARg:RXRa (NR concentration 180 nM, RXRa partner concentration 90 nM)
Outline: as §1

[7] = test system: PPARg:RXRa 270nM:90nM, anti-RXR (NR concentration 270 nM, RXRa partner concentration 90 nM)
Outline: as §1

[8] = test system: PPARg:RXRa 30nM:10nM, anti-RXR (NR concentration 30 nM, RXRa partner concentration 10 nM)
Outline: as §1

[9] = test system: PPARg:RXRa 90nM:30nM, anti-RXR (NR concentration 90 nM, RXRa partner concentration 30 nM)
Outline: as §1

[10] = test system: PPARg:RXRa DBDmut IVT, anti-RXR (DBD mutation: RXRa K156A/R161A, NR concentration 270 nM, RXRa partner concentration 90 nM)
Outline: as §1

[11] = test system: PPARg:RXRa IVT, anti-PPARg (NR concentration 270 nM, RXRa partner concentration 90 nM)
Outline: as §1

[12] = test system: PPARg DBDmut:RXRa IVT, anti-PPARg (DBD mutation: PPARg1 K132A/R137A, NR concentration 270 nM, RXRa partner concentration 90 nM)
Outline: as §1

[13] = test system: PPARg DBDmut IVT, anti-PPARg (DBD mutation: PPARg1 K132A/R137A, NR concentration 270 nM)
Outline: as §1

[14] = test system: PPARg homodimer (NR concentration 180 nM)
Outline: as §1

[15] = test system: PXR:RXRa (NR concentration 270 nM, RXRa partner concentration 90 nM)
Outline: as §1

[16] = test system: PXR homodimer (NR concentration 270 nM)
Outline: as §1

[17] = test system: RARa:RXR (NR concentration 270 nM, RXRa partner concentration 90 nM)
Outline: as §1

[18] = test system: RARa homodimer (NR concentration 270 nM)
Outline: as §1

[19] = test system: RARb:RXRa (NR concentration 270 nM, RXRa partner concentration 90 nM)
Outline: as §1

Sequence	PBM binding z-score [1]	PBM binding z-score [2]	PBM binding z-score [3]	PBM binding z-score [4]	PBM binding z-score [5]	PBM binding z-score [6]	PBM binding z-score [7]	PBM binding z-score [8]	PBM binding z-score [9]	PBM binding z-score [10]	PBM binding z-score [11]	PBM binding z-score [12]	PBM binding z-score [13]	PBM binding z-score [14]	PBM binding z-score [15]	PBM binding z-score [16]	PBM binding z-score [17]	PBM binding z-score [18]	PBM binding z-score [19]
AGAATGAGGTTACCAGAGATCAGGGAAACGCTTG	2.17	6.18	-0.181	3.62	-0.177	2.77	2.74	0.897	1.85	3.82	3.51	1.02	-0.0941	0.651	1.95	-0.0597	2.47	0.341	2.15
ATATGTAGGTTACATCCGGGTCTTTCAGGCTATG	0.415	2.91	0.384	1.23	0.526	4.92	4.07	1.55	3.34	7.37	7.42	1.99	3.12	1.13	0.703	0.192	0.794	0.548	1.21
TCTCGGAGGACACGAAAGGTCTGAGCTCGACATC	0.119	-0.119	-0.569	-0.279	-0.889	0.108	1.01	1.92	1.49	1.62	-0.101	-0.378	-0.264	0.204	-0.0379	-0.678	0.227	-0.321	1.7
CAAACTAGGTCAAAGGTCAAAATCGAGCCAACCA	8.54	7.06	4.95	7.22	3.3	13.4	11.8	13.7	14.5	8.4	9.49	5.76	3.58	5.14	6.99	1.48	8.9	2.19	5.94
ATCGAAGGGTCGAAGGTGAGTATACCCACCCGAA	1.3	1.26	-0.26	1.21	-0.316	2.73	3.11	1.08	2.47	-0.959	1.2	0.357	-0.0817	0.676	1.64	-0.184	2.48	-0.374	2.15
CCAGACAGGTGAAAGGTAACTCACTCTGGTACGC	1.02	0.665	-0.00301	0.938	-0.466	6.03	6.05	4.21	6.66	2.36	3.27	-0.16	0.145	1.28	0.983	0.186	1.84	0.159	1.26
ACTAGTTGGTCAGCTGAGGTCACACTCAATTCGG	3.79	3.19	2.29	3.64	0.527	1.23	1.94	0.159	1.26	1.55	2.58	0.716	-0.0108	1.84	5.39	1.85	4.51	0.596	3.54
CGAACTATGTCAAGGACAGTGAATCTCCGCACGC	0.0723	-0.232	-0.234	-0.456	-0.269	0.856	0.74	-0.213	0.259	3.57	2.11	-0.346	0.361	0.224	-0.112	0.37	0.29	0.0991	0.88
CCTGCTAGTTCATGGTCAGCTAATCTACAGTATG	-0.0312	0.212	-0.184	0.106	-0.269	-0.348	-0.236	-0.124	-0.29	0.644	-0.0239	-0.434	-0.632	-0.0541	0.563	0.0644	0.225	-0.814	1.55
CTCGAAAGGTGGTGCTCAGGTGAGTATACCAAAC	-0.352	-0.533	-0.489	-0.329	-0.573	-0.375	-0.0981	-0.462	-0.126	-0.605	0.359	-0.543	-0.314	0.0565	-0.599	-0.22	0.343	-0.47	0.237
ATCGAAAGGTGGACGAGGTGAGTATACACCGTTT	0.217	-0.178	-0.304	-0.111	-0.212	0.872	0.439	0.356	0.402	-0.328	0.716	0.496	0.266	0.223	0.219	0.0997	0.702	0.444	0.89
TAGCCTCGGTCATTGGGCCAGTATAGTACGCATC	0.733	0.704	0.605	0.0326	-0.0168	0.597	0.0656	-0.712	-0.209	0.608	1.16	-0.424	-0.786	-0.222	-0.491	-0.977	-0.492	-0.437	2.33
AGCTCTAGGTAAAAGTTCAGTGAATCCCGAGGAT	0.542	0.948	0.969	0.702	-0.253	7.73	7.47	6.13	7.9	2.59	2.87	-0.0694	0.333	0.844	1.73	1.44	1.55	0.488	2.4
AGATTGAGGTTACCAAAGATCAGGGAAACGCTTG	2.33	6.22	0.108	3.17	-0.201	2.04	2.22	0.623	1.49	3.1	2.54	0.865	-0.0178	0.218	1.5	-0.393	2	0.127	2.24
CCTTACGGGTCTCTCCAGGTTATAGCATCGGAGT	0.0576	2.63	0.136	0.0193	-0.526	-0.0815	-0.225	-0.385	-0.47	0.165	0.161	-0.412	-0.96	0.354	0.294	-0.138	0.923	0.0233	0.15
